Screening results as filed in PubChem.
In the library only some 0.93% were active in any assay of this set; here they are far more common.
Jurkat NFkB inh: lowers PMA/ionomycin-induced NF-kB signal in Jurkat cells | inhibition, % at 4 µM | PMA/ionomycin-induced NF-kB luciferase reporter, luminescence | 0.53% of 330,000 active; in the data active = inhibition above about 50%
HIF activator: HIF pathway transcriptional activation; U2OS HRE-luciferase reporter, luminescence; normalized: DMSO 0%, desferrioxamine 100%; 0.32% of 300,000 active; activation, % at 7.5 µM (by protocol);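 active = mean activation of at least 10% of the iron chelator positive control signal, with at least half of replicates also reaching 10%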
CFTR F508del cor: correctors of CFTR F508del function in bronchial epithelial cells | AID 720511 | activity (quench increase), % at 7.58 µM | CFBE cells, YFP halide quenching; stimulated with forskolin plus potentiator P3; % fluorescence drop versus neutral controls | 0.36% of 350,000 active;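 active = mean added fluorescence quench of at least 8% versus neutral control, with both replicates also reaching 8%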;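 note: cells transiently co-express mutant CFTR-F508del with the halide-sensitive YFP; corrector assay measuring rescue of mutant channel to the surface after 24 h compound exposure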
697 NFkB inh: inhibitors of the PMA/ionomycin-induced NF-kB reporter in 697 B cells. inhibition, % at 4 µM. AID 435022. 697 B-cell NF-kB luciferase reporter, 16 h. 0.33% of 330,000 active; in the data active = inhibition above about 35%
* = called active by the depositor; · = no result shown.

SMILES	Jurkat NFkB inh	HIF activator	CFTR F508del cor	697 NFkB inh
COc1cc2oc3ccccc3c(=O)c2cc1OC	-22.4	2.0	·	3.9
COC(=O)c1sc(NC(=O)c2ccoc2C)nc1C	·	3.0	·	·
Cc1ccc(-c2ccc3c(c2)O[C@@H](CN(C)C(=O)Nc2ccc(F)cc2)[C@@H](C)CN([C@@H](C)CO)S3(=O)=O)cc1	·	·	8.5*	·
CCCNC(=O)N1[C@H](CO)[C@@H](c2ccc(C3=CCCC3)cc2)[C@H]1CNC(C)=O	·	·	2.9	·
O=C(/C=C/c1ccco1)Nc1cc(Cl)ccc1C(=O)O	3.4	0.1	·	5.4
COc1ccc(/C=N\NC(=O)c2c(C)nc3ccc(Br)cn23)cc1	44.1	0.1	·	9.5
C[C@@H]1CN([C@@H](C)CO)C(=O)c2cc(C#CC3CCCCC3)cnc2O[C@@H]1CN(C)C(=O)Cc1ccccn1	·	·	-1.1	·
O=c1oc(-c2cccs2)nc2sc3c(c12)CCCC3	3.9	1.3	·	-32.3
N#Cc1ccccc1OCCN1C(=O)c2ccccc2C1=O	11.9	1.9	·	-47.9
C/C=C/c1ccc([C@@H]2[C@@H](CO)N(C(=O)C3CCC3)C23CN(S(=O)(=O)CC)C3)cc1	·	·	-2.0	·
Cc1ccc(-c2ccc3c(c2)O[C@H](CN(C)C(=O)Nc2ccc(F)cc2)[C@@H](C)CN([C@@H](C)CO)S3(=O)=O)cc1	·	·	11.7*	·
CCCC(=O)N1CC2(C1)CN(Cc1ccc(Cl)cc1)[C@H](CO)c1[nH]c3cc(OC)ccc3c12	·	·	1.2	·
CCOC(=O)c1sc(Nc2nc(C)cc(C)n2)nc1C	35.2	1.9	12.9*	-25.0
COc1cc(C(=O)O)ccc1OCc1ccccc1	·	·	-0.4	·
Cc1ccc(S(=O)(=O)Nc2cc(C)cc(CCNC=O)c2C)cc1	·	·	9.6*	·
CC12N=C3SCc4ccccc4CN3[C@H](c3ccccc3O1)[C@H]2CO[Si](C)(C)C(C)(C)C	·	·	1.8	·
O=C(N[C@H]1CC[C@@H](CC(=O)N2CCOCC2)O[C@@H]1CO)c1ccccn1	·	·	-2.6	·
COCC(=O)Nc1ccc2c(c1)OC[C@H](C)N(Cc1ccccc1F)C[C@H](C)[C@H](OC)CN(C)C2=O	·	·	2.2	·
CN(C(=O)c1ccccc1C(=O)OCC(=O)Nc1ccc(S(N)(=O)=O)cc1)c1ccccc1	-13.5	-0.6	8.2*	-27.4
COCCNC(=O)c1cc(-c2cccs2)on1	-19.8	29.8*	-1.4	30.6
COc1ccc2c3c(n(C)c2c1)[C@H](CO)N(C(=O)C1CC1)CC31CCN(Cc2cccc(F)c2)CC1	·	·	15.4*	·
CCCNC(=O)N1CC2(CN(Cc3ccc(OC)cc3)C2)c2c(n(C)c3cc(OC)ccc23)[C@@H]1CO	·	·	2.6	·
CO[C@H]1CN(C)C(=O)c2ccc(NC(=O)c3ccccc3F)cc2OC[C@@H](C)N(C(C)=O)C[C@@H]1C	·	·	0.9	·
COc1ccc(CCNC(=O)c2nnn(CC(=O)Nc3c(C)cc(C)cc3C)c2N)cc1OC	-1.6	107.3*	-0.6	3.4
CCOC(=O)c1c(C)nc2cc(C)ccn12	-3.1	13.6*	·	-11.8
SMILES	Jurkat NFkB inh	HIF activator	CFTR F508del cor	697 NFkB inh
CC[n+]1c(/C=C/N(C)c2ccccc2)oc2ccc(F)cc21	17.4	-0.6	·	-28.0
CC(=O)NC(c1cccs1)c1cc([N+](=O)[O-])c2cccnc2c1O (stereo not drawn)	·	17.8*	-0.6	·
CC(=Nc1ccccc1O)c1sc2ccccc2c1O	-64.2	2.3	10.1*	-68.9
O=C1c2ccc3c4c(ccc(c24)C(=O)N1CCCCO)C(=O)N(CCCCO)C3=O	·	-5.0	18.2*	·
O=C(Nc1ccccc1F)N1[C@@H]2CNC[C@H]1C2c1ccc(-c2cccnc2)cc1 (stereo partly drawn)	·	·	0.5	·
CCC(C)Oc1cc(-c2ccnc(Nc3cccc(Cl)c3)n2)ccn1 (stereo not drawn)	26.9	6.0	0.3	-53.8
Cc1ccc(C(=O)NC(=S)NNC(=O)c2ccccc2O)cc1	-9.7	2.0	9.7*	-22.7
Oc1ccccc1N=Nc1ccccc1O	·	201.5*	2.7	·
C[C@H](CO)N1C[C@H](C)[C@H](CN(C)S(C)(=O)=O)OCCCC[C@H](C)Oc2ccc(N(C)C)cc2C1=O	·	·	0.4	·
O=C(NN=C1CCCC1)c1[nH]c2ccc(Cl)cc2c1-c1ccccc1	17.0	·	13.7*	8.2
Oc1cccc(C(Nc2nccs2)c2ccc3cccnc3c2O)c1 (stereo not drawn)	48.7	35.2*	-3.2	-49.1
CCN(CC)CCCNc1nc2ccccc2c2[nH]c3ccc(OC)cc3c12	·	·	16.8*	·
Cc1ccc(-c2nc(CSCC(=O)Nc3cc(C)on3)c(C)o2)cc1	-12.2	-0.2	8.4*	-11.4
O=C(C[C@H]1C=C[C@@H](NC(=O)CC2CC2)[C@H](CO)O1)NCc1ccccc1	·	·	2.7	·
CC1CCN(C(=O)c2ccc(S(=O)(=O)N3CCCCCC3)cc2)CC1	8.2	·	-2.6	3.8
CCC(=O)Nc1ccc2c(c1)OC[C@H](C)N(Cc1cccnc1)C[C@H](C)[C@@H](OC)CN(C)C2=O	·	·	-3.9	·
CCCS(=O)(=O)NC(=O)C1(C)CCN(C(=O)c2cc(F)ccc2C)C1 (stereo not drawn)	·	·	3.3	·
CCOC(=O)N1CCC(Nc2c(-c3ccccc3)c(=O)c2=O)CC1	10.5	12.8*	·	-6.3
Cc1ccc(Cc2c(-c3ccc(C)cc3)nc3c(C)cc(Br)cn23)cc1	·	·	10.8*	·
COc1ccc(CC(=O)Nc2nnc(CC(C)C)s2)cc1S(=O)(=O)N1CCOCC1	6.0	·	0.3	-22.0
CN(CC1CCCO1)S(=O)(=O)c1ccc(C(=O)Nc2nnc(-c3ccccc3)o2)cc1 (stereo not drawn)	10.7	-0.3	8.2*	-21.2
O=C(C[C@H]1CC[C@H]2[C@@H](COC[C@@H](O)CN2C(=O)c2ccccc2F)O1)N1CCCCC1	·	·	-2.6	·
O=C(/C=C/c1ccco1)NC(=S)Nc1nc(-c2ccc3ccccc3c2)cs1	20.6	2.5	12.1*	-80.4
O=C(N/N=C\c1ccc(Cl)s1)c1ccc(Cn2cccn2)o1	2.8	1.9	-0.2	17.5
COc1ccccc1NS(=O)(=O)c1cc(C(=O)N2CCCCCC2)ccc1C	-1.6	·	17.9*	5.6
SMILES	Jurkat NFkB inh	HIF activator	CFTR F508del cor	697 NFkB inh
COc1ccc(C2CN=NC23CCCc2ccccc2C3=O)cc1 (stereo not drawn)	4.6	2.4	·	-31.2
Nc1sc(-c2ccccc2)cc1-c1n[nH]c(=S)n1C1CCCCC1	46.6	1.4	13.0*	-41.7
O=C(N/N=C/c1c(O)ccc2ccccc12)c1[nH]ncc1Br	48.5	115.4*	·	-41.4
O=C1N/C(=C/c2cccs2)C(=O)N1Cc1ccc(Br)cc1	14.0	328.4*	1.1	-10.1
CCNC(=O)C[C@H]1C=C[C@@H](NC(=O)NC2CCCCC2)[C@H](CO)O1	·	·	-0.4	·
Brc1ccc2[nH]c3c(N4CCc5ccccc5C4)ncnc3c2c1	-6.4	0.9	·	-35.0
COc1ccc2c(c1)c(CC(=O)OCC(N)=O)c(C)n2C(=O)c1ccc(Cl)cc1	6.7	-0.3	0.1	6.4
CC(=O)c1c(C)oc2c1C(=O)c1ccccc1C2=O	·	0.0	·	·
